# Screening results deposited in PubChem by National Center for Advancing Translational Sciences (NCATS).
# Pol eta inh: qHTS for Inhibitors of Polymerase Eta; Potency, µM (highest dose often 114 µM), actives largely listed as inhibitors; recombinant Pol eta, fluorescent DNA replication assay; DNA polymerase eta (Homo sapiens), Q9Y253; 390,000 tested, 1.2% active
#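 Pol eta at 10 nM preincubated with compounds 15 min at room temperature; reaction started with fluorescent substrate (50 nM final) and read kinetically at 0 and 10 min.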
# Pol beta inh: qHTS Assay for Inhibitors of DNA Polymerase Beta | P06746 | Pol beta primer extension/strand displacement, fluorescence kinetic | Potency, µM (highest dose often 114 µM), usual class: inhibitors | 340,000 tested, 1.3% active | AID 485314, 2010
#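 Curves were derived by four-parameter Hill fits of normalized qHTS data. The kinetic fluorescent primer-extension read was taken at 0 and 10 min after 50 nM substrate, following a 15 min room-temperature preincubation of 10 nM enzyme with compounds.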
# L3MBTL1 inh: qHTS Assay for the Inhibitors of L3MBTL1; AID 485360, 2010; Potency, µM (series often up to 57.1 µM), actives largely listed as inhibitors; Lethal(3)malignant brain tumor-like protein 1 (Homo sapiens), Q9Y468; 230,000 tested, 0.66% active; AlphaScreen L3MBTL1–H3K9me1 peptide binding; also: nearly all actives have a fitted effect of over 60% in size
#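 L3MBTL1 50 nM + b-AHA-H3(1-15)K9me1 75 nM, 30 min RT; compound added, 30 min RT; streptavidin donor/Ni-chelate acceptor beads 10 ug/mL each final, 30 min RT dark; AlphaScreen read.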
# Pol iota inh: qHTS for Inhibitors of Polymerase Iota; DNA polymerase iota (Homo sapiens), Q9UNA4; Pol iota fluorescent replication assay, 10 min; Potency, µM (titrated, usually from 115 µM), actives largely listed as inhibitors; 390,000 tested, 1% active; AID 588590, 2011
#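 Pol iota at 10 nM preincubated 15 min with compounds at room temperature; reaction started with fluorescent substrate, 50 nM final. Fluorescence read kinetically at 0 and 10 min; buffer-only wells as negative control.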
# Pol kappa inh: qHTS for Inhibitors of Polymerase Kappa. 400,000 tested, 0.53% active. Potency, µM (highest dose often 107 µM), usual class: inhibitors. purified Pol kappa, fluorescent DNA synthesis assay, 10 min
# Target sequence (Q9UBT6 whole entry, looked up): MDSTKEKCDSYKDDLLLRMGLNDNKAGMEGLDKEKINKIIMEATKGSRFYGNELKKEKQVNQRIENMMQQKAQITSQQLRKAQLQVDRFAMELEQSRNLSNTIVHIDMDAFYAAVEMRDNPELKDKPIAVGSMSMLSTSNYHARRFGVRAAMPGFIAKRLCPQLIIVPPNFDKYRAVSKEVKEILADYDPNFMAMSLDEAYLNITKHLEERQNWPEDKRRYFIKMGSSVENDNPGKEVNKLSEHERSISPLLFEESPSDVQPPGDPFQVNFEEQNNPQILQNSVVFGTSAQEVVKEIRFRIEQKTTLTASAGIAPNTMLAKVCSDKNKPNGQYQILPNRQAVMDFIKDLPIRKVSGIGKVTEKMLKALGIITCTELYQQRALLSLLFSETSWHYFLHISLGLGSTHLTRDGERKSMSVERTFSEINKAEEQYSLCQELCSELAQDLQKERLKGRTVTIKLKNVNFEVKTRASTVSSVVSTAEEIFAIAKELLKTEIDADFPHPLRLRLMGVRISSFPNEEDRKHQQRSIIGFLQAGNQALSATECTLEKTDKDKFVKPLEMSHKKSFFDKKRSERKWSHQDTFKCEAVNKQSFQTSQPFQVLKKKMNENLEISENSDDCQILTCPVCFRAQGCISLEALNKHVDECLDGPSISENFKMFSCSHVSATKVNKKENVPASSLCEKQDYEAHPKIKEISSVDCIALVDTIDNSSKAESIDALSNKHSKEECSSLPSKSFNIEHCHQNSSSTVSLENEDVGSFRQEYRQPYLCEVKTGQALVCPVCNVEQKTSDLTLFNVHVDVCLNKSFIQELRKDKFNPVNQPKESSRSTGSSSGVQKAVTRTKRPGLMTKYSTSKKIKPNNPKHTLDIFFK
#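 10 nM Pol kappa preincubated 15 min at room temperature with compounds, then reaction started with substrate at 50 nM final. Fluorescence read kinetically at 0 and 10 min; buffer-only wells served as negative control.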
# Numbers stand for hits; i = inactive; ? = inconclusive; nt = not tested or not shown; [ ] = dose if it differs, or a comment. Shown are actives, neighbours in structure and some others; about 2.4% of the full set was active somewhere. Calls follow the shape of the dose curve; as a rule, active = well fitted curve in the direction sought with a large enough effect; inconclusive = small, poorly fitted or top-dose-only effect, or another doubt; inactive = no such curve, though single readings can be large; an effect the other way counts as inactive or inconclusive.
SMILES,Pol eta inh,Pol beta inh,L3MBTL1 inh,Pol iota inh,Pol kappa inh
Cc1cc(C)cc(OCC(=O)N/N=C/c2ccco2)c1,i,i,i,i,i
O=C(CCn1c(=O)c2sccc2n(CC(=O)Nc2ccccc2)c1=O)NCc1ccccc1Cl,nt,i,nt,i,i
O=C(c1cc(-c2ccccc2Cl)nc2ccccc12)N1CCC1,i,nt,i,i,i
COc1ccc(OC)c(-c2nnc3n2N=C(c2ccc(OC)c(OCC4CC4)c2)CS3)c1,i,nt,i,i,?
COc1cccc(C2C3=C(CC(C)(C)CC3=O)Nc3cc(OC)c(OC)cc32)c1 (configuration not stated),i,i,i,i,i
C[C@@H]1CN([C@@H](C)CO)C(=O)CCCn2nncc2CO[C@@H]1CN(C)S(=O)(=O)c1cccs1,i,nt,nt,nt,nt
O=C(c1ccccc1)c1ccc2nc(N3CCN(C(=O)c4ccco4)CC3)c3nncn3c2c1,i,i,i,79µM,i
CC1(C)OC(=O)C2(Cc3ccc(Cl)cc3N3CCCCC32)C(=O)O1 (configuration not stated),nt,nt,nt,i,i
O=C(NNc1c(Cl)cccc1Cl)c1sc2ccccc2c1Cl,nt,nt,nt,i,i
COc1ccc(-n2c(=O)c3c4c(sc3n(CC(=O)C(C)(C)C)c2=O)CCCC4)c(OC)c1,i,i,nt,i,i
Cc1ccc(C)c(Cn2c(=O)n(-c3ccc(F)cc3)c(=O)c3sc4ccccc4c32)c1,i,i,nt,i,i
CC(NC(=O)COC(=O)c1ccc([N+](=O)[O-])s1)c1ccccc1 (configuration not stated),?,15.8µM,?,?,i
Cn1c(=O)c(NCCc2ccccc2)c2c3c(cccc31)C(=O)c1ccccc1-2,?,14.1µM,nt,?,?
O=C(O)c1ccccc1-c1ccc(C(F)(F)F)cc1,nt,nt,nt,nt,i[19.4 µM]
O=C(Nc1ccc2[nH]c(=S)sc2c1)Nc1ccccc1F,79µM,i,i,?,i
COc1ccc(CNC(=O)c2ccc3nc(CCc4ccccc4)oc3c2)cc1OC,i,i,nt,i,i
CCCCCCCCCCCCCCCC(=O)OCC(O)C1OC(=O)C(O)=C1O (configuration not stated),nt,nt,nt,nt,14.1µM
Cc1nc2ccccn2c1C(=O)N/N=C/c1ccc(CNC(=O)C(=O)Nc2ccccc2)o1,?,?,i,89.1µM,i
Cc1cc(/C=C/c2ccnc3ccccc23)ccc1N(C)C,nt,nt,nt,i,i
N#Cc1c(N)oc(-c2ccco2)c1-c1ccco1,?,i,i,?,?
COc1ccc(NC(=O)CSc2nc(SC)ns2)cc1,i,89.1µM,nt,i,i
Cc1cc(N)c2ccccc2[n+]1CCCCCCCCCC[n+]1c(C)cc(N)c2ccccc21,i,32µM,nt,?,?
CCN(CC)CCNC(=O)Cn1ncc2c([nH]c3ccccc32)c1=O,i,i,nt,i,i
Cc1nc(-c2ccc(C(=O)Nc3cccc(Br)c3)cc2)cs1,i,32µM,i,?,i
O=C(N/N=C/c1ccc[nH]1)c1ccc(COc2cccc3cccnc23)cc1,i,i,i[2.29 µM],i,i
SMILES,Pol eta inh,Pol beta inh,L3MBTL1 inh,Pol iota inh,Pol kappa inh
CCN(CC)C(=O)c1ccc2c(c1)N(Cc1ccccc1F)C(=O)c1ccccc1S2=O (configuration not stated),i,i,nt,i,i
CCOC(=O)C(C(C)=O)c1c(Br)c(O)c(O)c2c(C(=O)c3ccc(C)cc3)coc12 (configuration not stated),i,i,i,25µM,50µM
CCOC(=O)C1=C(C)N(c2ccccc2)C(=O)C1CC(=O)O (configuration not stated),i,i,i,i,i
C/C=C/c1ccc(OCC(=O)O)c(OC)c1,35µM,?,i,i,i
Cc1nn2c(=O)cc(COc3ccc(/C=C(\C#N)C(=O)Nc4ccccc4C)cc3)nc2s1,i,?,nt,20µM,?
CC1(C)O[C@@H]2C[C@H]3[C@@H]4CCC5=CC(=O)C=C[C@]5(C)[C@H]4C(O)C[C@]3(C)[C@]2(C(=O)CO)O1 (some centres not stated),nt,nt,nt,nt,i[19.4 µM]
COc1ccc(NC(=O)Cn2c([N+](=O)[O-])cnc2C)c(OC)c1,i,nt,nt,nt,nt
O=C1C(=NO)CCc2ccccc21,18µM,nt,nt,?,i
O=C(CN1C(=O)COc2ccc(S(=O)(=O)N3CCOCC3)cc21)NCc1ccc(Cl)cc1,i,i,nt,i,i
CC(=O)N1c2ccc(S(=O)(=O)NCC3CCC(C(=O)NC4CCC(C)CC4)CC3)cc2CC1C (configuration not stated),i,i,nt,i,i
O=C(/C=C/c1ccc(Cl)cc1Cl)c1ccc[nH]1,i,i,?,i,i
COc1ccc(-c2nc3scc(CCNS(=O)(=O)c4ccccc4F)n3n2)cc1,i,i,nt,i,i
COc1cc(/C=C2/C(=O)NN(c3ccc(Cl)cc3)C2=O)cc(OC)c1O,i,i,nt,?,i
O=C1N=c2ccc([N+](=O)[O-])cc2=C1c1sc(=O)[nH]c1O,i,i,i,i,89.1µM
Cc1ccc(S(=O)(=O)N(CC(=O)NCCc2ccc(Cl)cc2)c2ccccc2C)cc1,i,i,nt,i,i
c1ccc(CNc2c3ccccc3nc3ccccc23)cc1,?,?,nt,?,i
O=C(NCc1ccc(Cl)cc1)C1CCN(S(=O)(=O)Cc2ccccc2)CC1,i,i,nt,i,i
Cc1c([N+](=O)[O-])cc(C(=O)Oc2ccc(Br)cc2C(=S)N2CCCCC2)cc1[N+](=O)[O-],?,i,nt,89.1µM,i
Cc1ccc(C)n1-c1ccc(C(=O)O)cc1,nt,3.16µM,nt,nt,nt
CC1=NN(c2ccccc2)C(=O)/C1=C\c1c(C)[nH]n(-c2ccccc2)c1=O,i,i,i,i,i
O=C(O)c1cccc(CN2C(=O)S/C(=C/c3cccc([N+](=O)[O-])c3)C2=O)c1,79.4µM,i,nt,?,i
Cc1ccc(C(=O)OCC(=O)Nc2c(Cl)cc(S(N)(=O)=O)cc2Cl)o1,i,?,i,71µM,?
COc1ccc(C(=O)N/N=C(\C)c2ccc3c(c2)C2C=CCC2C(c2ccccc2)N3)cc1 (configuration not stated),i,i,i,i,i
C/C=C/c1ccc(OCC(=O)Nc2cc(OC)c(OC)c(OC)c2)c(OC)c1,i,i,i,i,i
N#C/C(=C\c1ccc(O)c(O)c1)C(=O)N1CCc2ccccc21,40µM,nt,?,?,i
SMILES,Pol eta inh,Pol beta inh,L3MBTL1 inh,Pol iota inh,Pol kappa inh
COc1ccc(/C=N/NC(=O)c2ccc(Cl)cc2)cc1Cn1cc(Cl)cn1,i,20µM,i,79.4µM,?
Nc1cc2sc(-c3ccc(C(=O)O)cc3)nc2cc1Cl,32µM,?,i,?,i
CCOC(=O)Cc1c(C(=O)OCC)nnc2c(-c3ccccc3)c(C)nn12,i,i,nt,i,i
COc1ccc(CC(=O)N2CCCc3ccccc32)cc1OC,i,i,i[11.4 µM],89.1µM,i
CCCn1c(SCc2nc(-c3ccccc3OCC)no2)nnc1-c1ccc(Cl)cc1,i,i,nt,i,i
CCc1ccc(NC(=O)CCc2nc3sc4c(c3c(=O)[nH]2)CCCC4)cc1,45µM,nt,?,?,?
Cc1c(NC(=O)c2cc([N+](=O)[O-])ccc2N2CCOCC2)cccc1-c1nc2ccccc2o1,i,i,nt,22.4µM,i
CC(C)(C)c1nc(Sc2ncccc2[N+](=O)[O-])n[nH]1,i,i,i,i,i
Cc1cnc(C(=O)OCC(=O)Nc2ccc(Cl)cn2)cn1,i,nt,i,i,i
CC(C)C(=O)Nc1cccc(N2CCN(CCCN3C(=O)C4CCCCN4C3=O)CC2)c1 (configuration not stated),i,nt,nt,12.6µM,i
COc1cc(/C=C(\C#N)C(=O)Nc2cccc(C(=O)O)c2)ccc1OCc1ccc(F)cc1,50µM,45µM,nt,?,i
